From PubChem
Most compounds without a hit are left out; they make up all but 18% or so of the library.
IL1B secr inh: blocks inflammasome-driven IL-1 beta release; actives 4.7% (n = 360,000); activity change, % at 57.5 µM; THP-1 LPS/ATP IL-1B secretion, AlphaLISA, 16 h; hits give low values; in the data active = activity change below about -50%; inconclusive = mostly about -30% to -49%
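Secreted IL-1B measured by AlphaLISA bead assay after 16 h compound exposure of THP-1 cells; compounds (final up to 57.5 uM) added 1 h before LPS (250 ng/mL) and ATP (1.25 mM) stimulation; lower signal means less secretion.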
Six1-Eya2 blk: blocks human Six1 binding to Eya2; AlphaScreen GST-Six1/His-Eya2 binding, biochemical; hits give low values; activity change, % (concentration not given with the values); actives 0.56% (n = 360,000); AID 651725; in the data active = activity change below about -65%; inconclusive = mostly about -30% to -63%
Target sequence (O00167 whole entry, looked up): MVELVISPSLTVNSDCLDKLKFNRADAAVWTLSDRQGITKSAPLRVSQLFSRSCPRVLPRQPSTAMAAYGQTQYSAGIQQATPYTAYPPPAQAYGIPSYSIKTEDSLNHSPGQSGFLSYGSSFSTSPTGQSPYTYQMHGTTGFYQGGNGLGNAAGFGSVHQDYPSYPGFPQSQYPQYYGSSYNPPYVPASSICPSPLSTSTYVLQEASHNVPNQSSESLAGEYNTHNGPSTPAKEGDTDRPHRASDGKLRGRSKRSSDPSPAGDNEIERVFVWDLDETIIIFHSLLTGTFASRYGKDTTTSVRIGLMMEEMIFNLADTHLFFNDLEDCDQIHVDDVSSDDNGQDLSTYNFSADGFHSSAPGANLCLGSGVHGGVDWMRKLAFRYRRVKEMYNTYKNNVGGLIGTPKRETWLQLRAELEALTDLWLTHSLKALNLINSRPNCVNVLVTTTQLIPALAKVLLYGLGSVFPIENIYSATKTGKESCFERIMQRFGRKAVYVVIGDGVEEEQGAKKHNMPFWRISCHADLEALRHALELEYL
Target sequence (Q15475 whole entry, looked up): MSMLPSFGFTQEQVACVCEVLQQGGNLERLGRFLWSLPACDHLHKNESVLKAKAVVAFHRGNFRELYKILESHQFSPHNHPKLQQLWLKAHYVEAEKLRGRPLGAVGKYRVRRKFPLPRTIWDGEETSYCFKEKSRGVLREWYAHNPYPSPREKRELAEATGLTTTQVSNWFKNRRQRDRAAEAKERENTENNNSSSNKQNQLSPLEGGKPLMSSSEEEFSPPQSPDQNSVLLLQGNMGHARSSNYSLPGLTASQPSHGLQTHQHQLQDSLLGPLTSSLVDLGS
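Six1/Eya2 binding was read as AlphaScreen signal after compounds were pinned into GST-Six1 plus His-tagged Eya2 (5X stock 250/500 nM) in pH 8.0 Tris/NaCl/TCEP buffer, beads added, then incubated 1 h, 37 C, dark.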
TDP1 block: blocks human tyrosyl-DNA phosphodiesterase 1. Q9NUW8. recombinant TDP1, AlphaScreen DNA substrate cleavage. Potency, µM (series often up to 130 µM), usual class: inhibitors. actives 0.28% (n = 350,000); also: nearly all actives have a fitted effect of over 40% in size
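Here, a 5' biotin and 3' phosphotyrosine-FITC DNA oligonucleotide reports Tdp1 activity: intact substrate bridges AlphaScreen beads, while cleavage leaves a 3' phosphate and drops signal. All incubations at room temperature.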
CtBP-E1A inh: blocks the CtBP interaction with E1A; AlphaScreen GST-E1A/His-CtBP binding, 1536-well; hits give low values; activity change, % (test concentration not listed); actives 0.49% (n = 340,000); in the data active = activity change below about -65%; inconclusive = mostly about -30% to -63%
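Homogeneous bead-based format: GST-tagged E1A captured on glutathione donor beads, His-tagged CtBP on nickel acceptor beads; compounds precede bead addition by 2 h at 37 °C.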
TDP1 cell noCPT: qHTS for Inhibitors of human tyrosyl-DNA phosphodiesterase 1 (TDP1): qHTS in cells in absence of CPT. DT40 Tdp1-/- hTDP1 cells, no CPT, ATP luminescence, 48 h. Potency, µM (highest dose often 46.2 µM), usual class: inhibitors. actives 15% (n = 420,000). AID 686978, 2013; also: nearly all actives have a fitted effect of over 55% in size
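Cells were dispensed at 400 per well, compounds added by pin tool, plates incubated ≥48 hr at 37 °C, then CellTiter-Glo added for 30 min at room temperature before luminescence reading. Line: DT40 Tdp1-/- complemented with hTDP1; camptothecin omitted.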
TDP1 cell CPT: growth inhibition of DT40 Tdp1-/-;hTDP1 cells with camptothecin (screen for TDP1 inhibitors); chicken DT40 Tdp1-/-;hTDP1 cells + 20 nM CPT, ATP luminescence, 48 h; Potency, µM (highest dose often 46.2 µM), usual class: inhibitors; actives 12% (n = 420,000); AID 686979; also: nearly all actives have a fitted effect of over 55% in size
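Chicken DT40 Tdp1-/- cells stably complemented with human TDP1 were seeded at 400 cells/well in medium containing 20 nM camptothecin, exposed to pin-transferred compounds, and grown at 37 °C for at least 48 hr. Viability was read as ATP luminescence.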
A number is an active result; - = inactive; ? = inconclusive; . = no result given. Unless noted, calls follow the shape of the dose curve; as a rule, active = well fitted curve in the direction sought with a large enough effect; inconclusive = small, poorly fitted or top-dose-only effect, or another doubt; inactive = no such curve, though single readings can be large; an effect the other way counts as inactive or inconclusive.

SMILES	IL1B secr inh	Six1-Eya2 blk	TDP1 block	CtBP-E1A inh	TDP1 cell noCPT	TDP1 cell CPT
COc1cc(C(=S)N2CCN(c3ccccc3Cl)CC2)cc(O)c1O	-	-	-	-	23.1µM	?
COc1cc(C(=O)Nc2ccc3nc4n(c(=O)c3c2)CCCC4)ccc1Br	-	-	.	?	?	-
Cc1ccc(-c2n[nH]c3c2C(c2cccs2)N(c2ccc(Cl)cc2)C3=O)cc1 (configuration not stated)	.	.	-	.	?	16.4µM
CCCC(=O)OCCNc1cc(SCCC(=O)OC)c2nonc2c1[N+](=O)[O-]	-86.2	-	-	-	?	16.4µM
C=CCNc1nc2ccccc2nc1NS(=O)(=O)c1ccc(Cl)cc1	-	-	.	.	?	?
O=C(CN1CCN(S(=O)(=O)c2ccc(Cl)c(C(F)(F)F)c2)CC1)NC(=O)NC1CCCCC1	-	-	.	-	?	21µM
CCOc1ccc(-c2nc(-c3ccncc3)no2)cc1OCC	-	-	-	-	-	-
O=C(Nc1ccccc1)Nc1ncc(C(F)(F)F)cc1Cl	?	-	.	-	?	-
COc1ccc(C(=O)Nc2c(N)nc(SCC(=O)Nc3ccc(NC(C)=O)cc3)[nH]c2=O)cc1OC	-	-	-	-	-	-
Cc1cccc(C)c1NC(=O)C(C)NCc1cccs1 (configuration not stated)	-	-	.	-	-	-
Cc1cccc(N2C(=O)N3[C@@H]4c5ccccc5OC[C@@H]4[C@@H](c4ccccc4)[C@]3(C)C2=O)c1	-	-	.	-	?	?
CC1CCN(S(=O)(=O)c2ccc3c(c2)N(CC(=O)NC(C)(C)C)C(=O)CS3)CC1	.	.	-	.	-	-
CCN(c1ccccc1)S(=O)(=O)c1ccc(C(=O)NCC(=O)Nc2ccc(F)c(F)c2F)cc1	-	-	-	.	15µM	15µM
CCOC(=O)C1(CCCc2ccccc2)CCN(C(=O)C2=C(C)OCCO2)CC1	-80	-	.	-	21µM	?
COc1ccccc1-c1c(C(F)(F)F)oc2cc(OCC(=O)Nc3cc(C)ccc3C)ccc2c1=O	.	.	-	.	.	.
NC(=O)CN1C(=O)NC(c2ccccc2)(c2ccccc2)C1=O	-	-	45µM	-	-	-
CN(c1ccccc1)S(=O)(=O)c1ccc(C(=O)Nc2nnc(C3=COCCO3)o2)cc1	-	-	-	-	?	?
CC(=O)NC12CC3CC(C1)CC(C(=O)N1CCN(S(=O)(=O)c4cccc([N+](=O)[O-])c4)CC1)(C3)C2	-	-	.	-	-	?
COc1ccc(CC(=O)Nc2ccc3nc(N4CCCCC4)cc(C)c3c2)cc1	.	.	-	.	?	23µM
N#Cc1nc(-c2ccc(COc3ccccc3)o2)oc1N1CCCCC1	.	.	-	.	23µM	?
N#CC(=C1C=C(Br)C(=NO)C=C1Cl)c1cccc2ccccc12	-	-	.	-	?	?
c1csc(C2Nc3cccc4cccc(c34)N2)c1	-	-	-	-	?	16µM
CCOC(=O)c1c(CN2CCN(CCO)CC2)n(C)c2cc(Br)c(OC)cc12	-	-	-	-	?	?
O=c1c2ccc(Cl)cc2nc(-c2cccc(C(F)(F)F)c2)n1O	-	-	-	-	3.7µM	4.1µM
CC(C)NC(=O)c1cccc2c(-c3ccc(F)c(F)c3)coc12	-	-	.	-	20.6µM	?
CCN(c1ccccc1)S(=O)(=O)c1ccc(C(=O)NCCc2ccc(S(N)(=O)=O)cc2)cc1	-	-	-	-	?	23µM
CCOc1ccc(C(=O)N2CCN(c3ccccn3)CC2)cc1OCC	-	-	.	-	?	-
COc1ccc(Cn2c(SCC(N)=O)nc3c(sc4ccccc43)c2=O)cc1	.	.	-	.	?	?
Cc1occc1C(=O)Nc1cccc(Cl)c1Cl	-	-	-	-	-	-
O=S(=O)(Nc1ccc(-c2nnc(SCc3ccc(Cl)cc3)o2)cc1)c1ccccc1	-78.7	-	-	-	?	?
